Assay outcomes: PubChem BioAssay, several laboratories
An excerpt weighted towards active compounds, which were near 3.6% of everything screened.
Mtb hypoxia inh: reduces hypoxia-regulated biosensor signal in M. tuberculosis. M. tuberculosis hypoxia-regulated fluorescent reporter, fluorescence. fluorescence inhibition, % (concentration not given with the values). 0.1% of 300,000 active. AID 1159583; in the data active = fluorescence inhibition mostly above about 23%, no sharp cut-off; inactive = mostly below about 17%
GDH-TPI counter: counter-screen for M. tuberculosis FBA inhibitors: GDH-TPI coupled enzymes; GDH-TPI coupled enzyme counterscreen, NADH absorbance; inhibition, % at 4.8 µM; 1.2% of 360,000 active; AID 588335; in the data active = inhibition above about 30%;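 also: 0% = DMSO wells and 100% = wells lacking the enzyme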
Mtb betalactam: beta-lactam sensitization of Mtb H37Rv; M. tuberculosis H37Rv growth with meropenem, percent inhibition; inhibition, % at 25 µM; 0.27% of 330,000 active; AID 434955; call rule not given here;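 also: growth measured after seven days incubation then overnight dye step; 0% = bacteria only wells and 100% = bacteria with antibiotic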
DUSP3 inh: inhibitors of human VHR1 phosphatase (DUSP3); 0.52% of 290,000 active; recombinant VHR phosphatase, pNPP absorbance; inhibition, % at 13.3 µM; AID 1654; P51452; in the data active = inhibition above about 50%
Target sequence (P51452 whole entry, looked up): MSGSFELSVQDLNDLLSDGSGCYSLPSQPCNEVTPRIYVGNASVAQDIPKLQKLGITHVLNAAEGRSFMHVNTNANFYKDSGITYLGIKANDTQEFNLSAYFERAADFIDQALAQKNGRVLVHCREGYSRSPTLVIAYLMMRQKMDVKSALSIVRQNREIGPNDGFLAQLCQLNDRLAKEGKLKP
Mtb FBA inh: inhibits M. tuberculosis FBA enzyme; inhibition, % at 1 µM; 2.3% of 360,000 active; purified M. tuberculosis FBA, fluorescence read-out; P9WQA3; in the data active = inhibition above about 27%;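 also: 0% = vehicle and 100% = reference inhibitor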
The depositor's hits bear a star; ? = inconclusive; . = no result given; + = active, no number.

SMILES	Mtb hypoxia inh	GDH-TPI counter	Mtb betalactam	DUSP3 inh	Mtb FBA inh
CCCCN(CC)C(=O)c1cc2c(=O)[nH]c3ccc(C)cc3c2s1	7	9	4	-2	12
CCN(CC)c1ccc(C=NN2CCN(Cc3ccccc3)CC2)c(O)c1	7	.	.	.	.
COc1ccc(NC(=O)Nc2ccc3c(c2)C(=O)N(C(C)CO)CC(C)C(CN(C)C(=O)Nc2ccc4c(c2)OCO4)O3)cc1 (configuration not stated)	5	.	.	.	.
COc1ccccc1NS(=O)(=O)c1cccc(C(=O)N/N=C/c2ccc(C)o2)c1	.	41*	-3	8	-1
CCCn1c(-c2ccc[nH]c2=O)nc2ccccc21	5	3	-5	-8	152*
CCCCCC(=O)Nc1cccc(C2=NOC3(C2)CC(C(N)=O)N(C(=O)c2ccc(Cl)cc2)C3)c1 (configuration not stated)	7	.	.	.	.
CCOc1cccc(-c2c(C(=O)NN=Cc3sccc3C)nnn2-c2nonc2N)c1	5	.	.	.	.
O=C(N/N=C/C=C/c1ccccc1)c1cccc(Br)c1	.	65*	99	39	-6
COC(=O)c1nn(-c2ccccc2)c(Sc2ccc(C)cc2)c1C=NO	8	.	.	.	.
O=C1CSC(=S)N1/N=C/c1cccnc1	.	57*	1	2	-4
CS(=O)(=O)c1ccc2nc(NC(=O)c3ccccc3)sc2c1	14	27	-3	-7	0
CCOC(=O)c1c(C)[nH]c(C)c1C(=O)CSc1nc2ccccc2n1CC	12	9	-2	55*	4
Nc1ccc(-c2ncc(-c3ccccc3)o2)cc1	13	27	11	30	+
Nc1nonc1-n1nnc(C(=O)NN=Cc2ccccn2)c1-c1ccccc1	-5	.	.	.	.
CN(/N=C/c1ccncc1)c1cnc2ccccc2n1	.	33*	.	6	-5
c1ccc2nc(-c3nc4ccccc4[nH]3)ccc2c1	16	36*	94	-13	23
COc1cccc(C2NC(=S)NC3=C2CCc2ccccc23)c1 (configuration not stated)	8	9	-6	5	1
COc1ccc(C(=O)c2ccc(N(C)C)cc2)c(OC)c1	2	31*	2	27	0
CCOC(=O)Nc1ccc([N+](=O)[O-])cc1OC	8	14	1	.	0
O=C(C=Cc1c(Cl)nc2ccccn12)N1CCN(c2ccccc2F)CC1	2	.	.	.	.
COc1cc(OC)cc(C(=O)NCC(=O)OCc2cc(=O)oc3cc(OC)ccc23)c1	-2	11	-10	-4	15
Cc1nc(N)c(C#N)c(-c2cccnc2)c1-c1ccccc1	2	9	?	31	4
Cc1ccc(NC(=O)Nc2ncccc2C)cc1	-2	5	-4	13	-1
Cc1cc(NS(=O)(=O)c2ccc(NC(=O)c3ccc([N+](=O)[O-])s3)cc2)nc(C)n1	.	31*	90	.	-1
CCOc1ccc(-c2cnc3cccnn23)cc1	.	16	.	.	9
SMILES	Mtb hypoxia inh	GDH-TPI counter	Mtb betalactam	DUSP3 inh	Mtb FBA inh
O=C(C1CCC(CNS(=O)(=O)c2cccc3cccnc23)CC1)N1CCc2ccccc21 (configuration not stated)	.	1	-2	54*	3
NC(=S)N/N=C/c1c[nH]c2ccccc12	.	56*	96	5	-1
CC(=O)c1cccc(NC(=O)CCc2nnc3ccc(N4CCN(C)CC4)nn23)c1	-8	1	1	-9	1
CCCCn1c(=NC(=O)c2ccco2)c(C(=O)OCC)cc2c(=O)n3ccccc3nc21	3	8	1	19	197*
O=C(c1cc2c(s1)-c1ccccc1OC2)N1CCN(c2ccccc2)CC1	4	24	-5	-26	15
N#Cc1cc(-c2ccccc2)cn(Cc2c(Cl)cccc2Cl)c1=O	8	2	-9	5	4
O=S(=O)(/N=C/c1c(O)ccc2ccccc12)c1ccccc1	.	6	3	54*	2
O=[N+]([O-])c1cccc(/C=N/Nc2nccnc2Cl)c1	.	37*	-8	3	1
COC(=O)c1ccccc1N/C=C1\CCc2c(c(C)nn2-c2ccccn2)C1=O	.	32*	15	20	9
CCOC(=O)CCc1c(C)c2ccc3c(c2oc1=O)CN(CCCO)CO3	5	14	-3	2	+
COc1ccccc1C=NNC(=O)c1ccc(=O)n(C)c1	-10	.	.	.	.
COc1cc(Br)c(-c2sc(Nc3ccccc3)n[n+]2-c2ccc(F)cc2)cc1OC	16	-5	85	20	-4
